# The full list was thinned out, with the strongest signals kept by preference.
# Experiments:
# Test in all cases: glycan array binding signal (z-score within array); higher = stronger binding
# Settings in all cases: glycan notation: IUPAC condensed, linker removed
# [1] = target: Man(a1-3)[Man(a1-6)]Man(a1-6)[Man(a1-3)]Man(b1-4)GlcNAc(b1-4)GlcNAc
# How it was run: (§1)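 Glycan array data came from 3228 arrays in the Consortium for Functional Glycomics database, and only arrays with an available protein sequence were kept. Glycan names were put into IUPAC-condensed notation, and columns mapping to the same glycan were averaged. The binding signal is a within-array Z-score, averaged across arrays of one protein sequence run at different concentrations or buffers and across linkers. A negative Z-score can be read as non-binding.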
# [2] = target: Man(a1-3)[Man(a1-6)]Man(b1-4)GlcNAc(b1-4)GlcNAc
# How it was run: as §1
# [3] = target: Man(a1-3)[Man(a1-6)]Man(b1-4)GlcNAc(b1-4)[Fuc(a1-6)]GlcNAc
# How it was run: as §1
# [4] = target: Neu5Ac(a2-3)Gal
# How it was run: as §1
# [5] = target: Neu5Ac(a2-3)Gal(b1-3)GalNAc(b1-4)[Neu5Ac(a2-3)]Gal(b1-4)Glc
# How it was run: as §1
# [6] = target: Neu5Ac(a2-3)Gal(b1-3)GlcNAc(b1-6)GalNAc
# How it was run: as §1
# [7] = target: Neu5Ac(a2-3)Gal(b1-4)GlcNAc(b1-2)[Neu5Ac(a2-3)Gal(b1-4)GlcNAc(b1-6)]Man(a1-6)[Neu5Ac(a2-3)Gal(b1-4)GlcNAc(b1-2)Man(a1-3)][GlcNAc(b1-4)]Man(b1-4)GlcNAc(b1-4)GlcNAc
# How it was run: as §1
# [8] = target: Neu5Ac(a2-3)Gal(b1-4)GlcNAc(b1-3)Gal(b1-4)GlcNAc(b1-3)[Neu5Ac(a2-3)Gal(b1-4)GlcNAc(b1-3)Gal(b1-4)GlcNAc(b1-6)]GalNAc
# How it was run: as §1
# [9] = target: Neu5Ac(a2-3)Gal(b1-4)[Fuc(a1-3)]GlcNAc(b1-3)Gal(b1-4)GlcNAc
# How it was run: as §1
# [10] = target: Neu5Ac(a2-3)Gal(b1-4)[Fuc(a1-3)]GlcNAc(b1-6)[Gal(b1-3)]GalNAc
# How it was run: as §1
# [11] = target: Neu5Ac(a2-3)[Neu5Ac(a2-6)]GalNAc
# How it was run: as §1
# [12] = target: Neu5Ac(a2-6)Gal(b1-4)GlcNAc(b1-2)Man(a1-3)[Man(a1-6)]Man(b1-4)GlcNAc(b1-4)GlcNAc
# How it was run: as §1
# [13] = target: Neu5Ac(a2-6)Gal(b1-4)GlcNAc(b1-2)Man(a1-6)[Man(a1-3)]Man(b1-4)GlcNAc(b1-4)GlcNAc
# How it was run: as §1
# [14] = target: Neu5Ac(a2-6)Gal(b1-4)GlcNAc(b1-3)Gal(b1-4)GlcNAc(b1-2)Man(a1-3)[Neu5Ac(a2-6)Gal(b1-4)GlcNAc(b1-3)Gal(b1-4)GlcNAc(b1-2)Man(a1-6)]GalNAc
# How it was run: as §1
# [15] = target: Neu5Ac(a2-6)Gal(b1-4)GlcNAc(b1-3)Gal(b1-4)GlcNAc(b1-3)Gal(b1-4)GlcNAc(b1-2)Man(a1-3)[Neu5Ac(a2-6)Gal(b1-4)GlcNAc(b1-3)Gal(b1-4)GlcNAc(b1-3)Gal(b1-4)GlcNAc(b1-2)Man(a1-6)]GalNAc
# How it was run: as §1
# [16] = target: Neu5Ac(a2-6)GalNAc(b1-4)GlcNAc
# How it was run: as §1
# [17] = target: Neu5Ac(a2-8)Neu5Ac(a2-8)Neu5Ac(a2-3)[Gal(b1-3)GalNAc(b1-4)]Gal(b1-4)Glc
# How it was run: as §1
# [18] = target: Neu5Ac(b2-6)GalNAc
# How it was run: as §1
# [19] = target: Fuc(a1-2)Gal
# How it was run: as §1
# [20] = target: Fuc(a1-2)Gal(b1-3)GalNAc
# How it was run: as §1
# [21] = target: Fuc(a1-2)Gal(b1-4)GlcNAc(b1-2)[Fuc(a1-2)Gal(b1-4)GlcNAc(b1-4)]Man(a1-3)[Fuc(a1-2)Gal(b1-4)GlcNAc(b1-2)Man(a1-6)]Man(b1-4)GlcNAc(b1-4)GlcNAc
# How it was run: as §1
# [22] = target: Fuc(a1-2)Gal(b1-4)GlcNAc6S
# How it was run: as §1
# [23] = target: Fuc(a1-2)Gal6S(b1-3)GlcNAc6S
# How it was run: as §1
# [24] = target: Fuc(a1-2)[Gal(a1-3)]Gal(b1-3)GlcNAc(b1-2)Man(a1-3)[Fuc(a1-2)[Gal(a1-3)]Gal(b1-3)GlcNAc(b1-2)Man(a1-6)]Man(b1-4)GlcNAc(b1-4)[Fuc(a1-6)]GlcNAc
# How it was run: as §1
# [25] = target: Fuc(a1-2)[Gal(a1-3)]Gal(b1-3)GlcNAc(b1-3)GalNAc
# How it was run: as §1
# [26] = target: Fuc(a1-2)[Gal(a1-4)]Gal(b1-4)GlcNAc
# How it was run: as §1
# [27] = target: Fuc(a1-2)[GalNAc(a1-3)]Gal(b1-4)[Fuc(a1-3)]GlcNAc(b1-3)GalNAc
# How it was run: as §1
# [28] = target: Fuc(b1-3)GlcNAc
# How it was run: as §1
# [29] = target: Gal(a1-2)Gal
# How it was run: as §1
# [30] = target: Gal(a1-3)Gal
# How it was run: as §1
# [31] = target: Gal(a1-3)Gal(b1-4)GlcNAc
# How it was run: as §1
# [32] = target: Gal(a1-3)[Gal(a1-4)]Gal(b1-4)GlcNAc
# How it was run: as §1
# [33] = target: Gal(a1-4)Gal(b1-3)GlcNAc(b1-2)Man(a1-3)[Gal(a1-4)Gal(b1-3)GlcNAc(b1-2)Man(a1-6)]Man(b1-4)GlcNAc(b1-4)GlcNAc
# How it was run: as §1
# [34] = target: Gal(b1-2)Gal
# How it was run: as §1
# [35] = target: Gal(b1-3)Gal(b1-4)GlcNAc
# How it was run: as §1
# [36] = target: Gal(b1-3)GalNAc
# How it was run: as §1
# [37] = target: Gal(b1-3)GalNAc(a1-3)[Fuc(a1-2)]Gal(b1-4)GlcNAc
# How it was run: as §1
# [38] = target: Gal(b1-3)GalNAc(b1-4)Gal(b1-4)Glc
# How it was run: as §1
# [39] = target: Gal(b1-3)GlcNAc(b1-6)Gal(b1-4)GlcNAc
# How it was run: as §1
# [40] = target: Gal(b1-3)GlcNAc6S
# How it was run: as §1
# [41] = target: Gal(b1-3)[GlcNAc(b1-6)]GalNAc
# How it was run: as §1
# [42] = target: Gal(b1-4)GlcNAc(a1-6)Gal(b1-4)GlcNAc
# How it was run: as §1
# [43] = target: Gal(b1-4)GlcNAc(b1-2)Man(a1-3)[Gal(b1-4)GlcNAc(b1-2)Man(a1-6)][GlcNAc(b1-4)]Man(b1-4)GlcNAc(b1-4)[Fuc(a1-6)]GlcNAc
# How it was run: as §1
# [44] = target: Gal(b1-4)GlcNAc(b1-2)Man(a1-3)[Man(a1-6)]Man(b1-4)GlcNAc(b1-4)GlcNAc
# How it was run: as §1
# [45] = target: Gal(b1-4)GlcNAc(b1-3)Gal(b1-3)GlcNAc
# How it was run: as §1
# [46] = target: Gal(b1-4)GlcNAc(b1-3)Gal(b1-4)GlcNAc(b1-3)Gal(b1-4)GlcNAc(b1-3)Gal(b1-4)GlcNAc(b1-2)[Gal(b1-4)GlcNAc(b1-3)Gal(b1-4)GlcNAc(b1-3)Gal(b1-4)GlcNAc(b1-3)Gal(b1-4)GlcNAc(b1-6)]Man(a1-6)[Gal(b1-4)GlcNAc(b1-3)Gal(b1-4)GlcNAc(b1-3)Gal(b1-4)GlcNAc(b1-3)Gal(b1-4)GlcNAc(b1-2)Man(a1-3)]Man(b1-4)GlcNAc(b1-4)[Fuc(a1-6)]GlcNAc
# How it was run: as §1
# [47] = target: Gal6P(b1-4)GlcNAc
# How it was run: as §1
# [48] = target: Gal6S(b1-3)GlcNAc
# How it was run: as §1
binder,measurement,setting,value
HHA (Hippeastrum hybrid) (protein) MQQDCNLVLYDVDKPIWASNTGGLARDCHLNMQSDGNLVVYAPRNQVIWASNTQGENGNYVCILQKDRNVVIYGTARWATGTNIHGAGIVGVPGSAPQNTTAEMIKLVRKYLITK,glycan array binding signal (z-score),[1],5.15
same,glycan array binding signal (z-score),[2],8.3
same,glycan array binding signal (z-score),[3],6.07
same,glycan array binding signal (z-score),[4],-0.214
same,glycan array binding signal (z-score),[5],-0.218
same,glycan array binding signal (z-score),[6],-0.216
same,glycan array binding signal (z-score),[7],-0.221
same,glycan array binding signal (z-score),[8],-0.187
same,glycan array binding signal (z-score),[9],-0.211
same,glycan array binding signal (z-score),[10],-0.179
same,glycan array binding signal (z-score),[11],-0.215
same,glycan array binding signal (z-score),[12],0.002
same,glycan array binding signal (z-score),[13],3.55
same,glycan array binding signal (z-score),[14],-0.165
same,glycan array binding signal (z-score),[15],-0.107
same,glycan array binding signal (z-score),[16],-0.222
same,glycan array binding signal (z-score),[17],-0.177
same,glycan array binding signal (z-score),[18],-0.213
VLRB.aGPA.23-GCN4-biotin (Petromyzon marinus) (protein) ACPSQCSCSGTEVNCAGKSLASVPAGIPTTTRVLYLNSNQITKLEPGVFDRLANLRELHLWGNQLVSLPPGVFDNLANLEKLWLNSNQLTSLPAGLFDRLVNLEHLGLCCMKLTELPSGAFDKLTRLKQLGLDQNQLKSIPDGAFARLPSLTHVWLHTNPWDCQCTDILYLSGWVAQHSSIVGEGWPWRHSPDSAKCSGTNTPVRAVTEASTSPSKCP,glycan array binding signal (z-score),[19],13.2
same,glycan array binding signal (z-score),[20],12.6
same,glycan array binding signal (z-score),[21],-0.082
same,glycan array binding signal (z-score),[22],-0.082
same,glycan array binding signal (z-score),[23],-0.055
same,glycan array binding signal (z-score),[24],-0.07
same,glycan array binding signal (z-score),[25],-0.083
same,glycan array binding signal (z-score),[26],-0.066
same,glycan array binding signal (z-score),[27],0.368
same,glycan array binding signal (z-score),[28],-0.075
same,glycan array binding signal (z-score),[29],0.157
same,glycan array binding signal (z-score),[30],-0.08
same,glycan array binding signal (z-score),[31],-0.079
same,glycan array binding signal (z-score),[32],-0.069
same,glycan array binding signal (z-score),[33],-0.073
same,glycan array binding signal (z-score),[34],3.68
same,glycan array binding signal (z-score),[35],0.046
same,glycan array binding signal (z-score),[36],0.232
same,glycan array binding signal (z-score),[37],-0.083
same,glycan array binding signal (z-score),[38],0.519
same,glycan array binding signal (z-score),[39],-0.077
same,glycan array binding signal (z-score),[40],-0.09
same,glycan array binding signal (z-score),[41],-0.079
same,glycan array binding signal (z-score),[42],-0.077
same,glycan array binding signal (z-score),[43],-0.081
same,glycan array binding signal (z-score),[44],-0.076
same,glycan array binding signal (z-score),[45],-0.071
same,glycan array binding signal (z-score),[46],-0.071
same,glycan array binding signal (z-score),[47],-0.084
same,glycan array binding signal (z-score),[48],0.341

# From the supplement of paper PMC8728848
